In the supplement of paper PMC10849652:
The full data set covers some 8,800 targets. This sample favours those with a hit. About 0.5% of all pairs of compound and target were hits. Unmarked numbers belong to inactive results.

What was measured:
Assay in all cases: log2 fold change, soluble protein after heating vs DMSO (PISA); higher = thermal stabilisation; K562 lysate, 10 uM; active = over 0.2 and 3.5 SD of the protein, either way, in both replicates (recomputed)
[1] = compound: CC(C)(C)Cn1c(N)nc2ccc(-c3[nH]c(C(C)(C)C)nc3-c3ccc(F)cc3)nc21 [ralimetinib]
How it was run: (§1)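 K562 pellets were dounce-homogenised in PBS pH 7.4 containing 1 mM MgCl2, and the crude extract, at 1 mg/mL protein, was exposed to 10 μM compound for 30 min. Aliquots were heated for 3 min across 48°C-58°C, pooled, brought to 0.5% NP-40 at 4°C and spun at 21,000xg for 90 min, with the supernatant taken as soluble protein. TMTpro 16plex LC-MS/MS with equalised channel sums quantified that protein. Values are log-two fold changes in thermal stability relative to solvent controls, taken from duplicates.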

[2] = compound: CC(C)(O)CC(=O)NCCn1ccc2ncnc(Nc3ccc(Oc4cccc(C(F)(F)F)c4)c(Cl)c3)c21
How it was run: as §1

[3] = compound: CC(C)C1=C2N=C(C=C(N2N=C1)NCC3=CC=CC=C3)NCCCCCCN
How it was run: as §1

[4] = compound: CC1=C(C(CC(=O)N1)C2=CC=C(C=C2)C(F)(F)F)C(=O)NC3=C(C=C4C(=C3)C=NN4)F
How it was run: as §1

[5] = compound: CC1=C(C=C(C=C1)NC(=O)C2=CC(=CC=C2)C(C)(C)C#N)NC3=CC4=C(C=C3)N=CN(C4=O)C
How it was run: as §1

[6] = compound: CC1=C(C=C(C=C1)NC(=O)C2=CC(=CC=C2)N(C)C)NC(=O)C3=CC=C(C=C3)O
How it was run: as §1

[7] = compound: CCCS(=O)(=O)Nc1ccc(F)c(C(=O)c2c[nH]c3ncc(-c4ccc(Cl)cc4)cc23)c1F [vemurafenib]
How it was run: as §1

[8] = compound: CC[C@@H]1C(=O)N(C)c2cnc(Nc3ccc(C(=O)NC4CCN(C)CC4)cc3OC)nc2N1C1CCCC1
How it was run: as §1

[9] = compound: CCn1c(C(=O)N(C2CC2)C2CC2)cc2c3c(ncn3C)c(Nc3cc(C)n(C)n3)nc21
How it was run: as §1

[10] = compound: CCn1cc(-c2ccnc3[nH]c(-c4cccc(CN(C)C)c4)cc23)c(-c2ccc(NC(=O)N(C)C)cc2)n1
How it was run: as §1

[11] = compound: CN1CCC(CNc2ccc3ncc(-c4cccc(OC(F)(F)F)c4)n3n2)CC1
How it was run: as §1

[12] = compound: CN1CCN(c2nc(C3=C(c4c[nH]c5ccccc45)C(=O)NC3=O)c3ccccc3n2)CC1 [sotrastaurin]
How it was run: as §1

[13] = compound: C=CC(=O)N1CCC[C@@H](n2nc(-c3ccc(Oc4ccccc4)cc3)c3c(N)ncnc32)C1 [ibrutinib]
How it was run: as §1

[14] = compound: CC(=O)c1cnc2ccc(-c3cc(Cl)c(O)c(Cl)c3)nc2c1N[C@H]1CC[C@H](CN(C)C)CC1
How it was run: as §1

[15] = compound: CC1=C(C2=C(C=C1)C(=O)C3=CC=CC=C3N2CCCN)C
How it was run: as §1

[16] = compound: CC1=CC=C(C=C1)SC2=C3C=C(SC3=CN=C2)C(=O)N
How it was run: as §1

[17] = compound: CCCS(=O)(=O)Nc1ccc(F)c(C(=O)c2c[nH]c3ncc(Cl)cc23)c1F
How it was run: as §1

[18] = compound: CCN(CCCOc1ccc2c(Nc3cc(CC(=O)Nc4cccc(F)c4)[nH]n3)ncnc2c1)CCOP(=O)(O)O [barasertib]
How it was run: as §1

[19] = compound: CC[C@@H]1C(=O)N(C)c2cnc(Nc3ccc(C(=O)N[C@H]4CC[C@H](N5CCN(CC6CC6)CC5)CC4)cc3OC)nc2N1C(C)C [volasertib]
How it was run: as §1

[20] = compound: CN1CCN(CCOc2cc(OC3CCOCC3)c3c(Nc4c(Cl)ccc5c4OCO5)ncnc3c2)CC1 [saracatinib]
How it was run: as §1

Sequence of UniProt O15120 (O15120 whole entry, looked up): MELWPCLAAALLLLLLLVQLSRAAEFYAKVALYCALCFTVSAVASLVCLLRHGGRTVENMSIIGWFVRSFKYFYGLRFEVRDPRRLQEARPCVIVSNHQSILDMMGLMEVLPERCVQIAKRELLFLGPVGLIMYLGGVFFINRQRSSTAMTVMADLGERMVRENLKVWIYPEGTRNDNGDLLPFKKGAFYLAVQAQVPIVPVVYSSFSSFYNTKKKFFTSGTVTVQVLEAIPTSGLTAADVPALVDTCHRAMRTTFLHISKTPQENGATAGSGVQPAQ
Sequence of UniProt Q9BXX3 (Q9BXX3 whole entry, looked up): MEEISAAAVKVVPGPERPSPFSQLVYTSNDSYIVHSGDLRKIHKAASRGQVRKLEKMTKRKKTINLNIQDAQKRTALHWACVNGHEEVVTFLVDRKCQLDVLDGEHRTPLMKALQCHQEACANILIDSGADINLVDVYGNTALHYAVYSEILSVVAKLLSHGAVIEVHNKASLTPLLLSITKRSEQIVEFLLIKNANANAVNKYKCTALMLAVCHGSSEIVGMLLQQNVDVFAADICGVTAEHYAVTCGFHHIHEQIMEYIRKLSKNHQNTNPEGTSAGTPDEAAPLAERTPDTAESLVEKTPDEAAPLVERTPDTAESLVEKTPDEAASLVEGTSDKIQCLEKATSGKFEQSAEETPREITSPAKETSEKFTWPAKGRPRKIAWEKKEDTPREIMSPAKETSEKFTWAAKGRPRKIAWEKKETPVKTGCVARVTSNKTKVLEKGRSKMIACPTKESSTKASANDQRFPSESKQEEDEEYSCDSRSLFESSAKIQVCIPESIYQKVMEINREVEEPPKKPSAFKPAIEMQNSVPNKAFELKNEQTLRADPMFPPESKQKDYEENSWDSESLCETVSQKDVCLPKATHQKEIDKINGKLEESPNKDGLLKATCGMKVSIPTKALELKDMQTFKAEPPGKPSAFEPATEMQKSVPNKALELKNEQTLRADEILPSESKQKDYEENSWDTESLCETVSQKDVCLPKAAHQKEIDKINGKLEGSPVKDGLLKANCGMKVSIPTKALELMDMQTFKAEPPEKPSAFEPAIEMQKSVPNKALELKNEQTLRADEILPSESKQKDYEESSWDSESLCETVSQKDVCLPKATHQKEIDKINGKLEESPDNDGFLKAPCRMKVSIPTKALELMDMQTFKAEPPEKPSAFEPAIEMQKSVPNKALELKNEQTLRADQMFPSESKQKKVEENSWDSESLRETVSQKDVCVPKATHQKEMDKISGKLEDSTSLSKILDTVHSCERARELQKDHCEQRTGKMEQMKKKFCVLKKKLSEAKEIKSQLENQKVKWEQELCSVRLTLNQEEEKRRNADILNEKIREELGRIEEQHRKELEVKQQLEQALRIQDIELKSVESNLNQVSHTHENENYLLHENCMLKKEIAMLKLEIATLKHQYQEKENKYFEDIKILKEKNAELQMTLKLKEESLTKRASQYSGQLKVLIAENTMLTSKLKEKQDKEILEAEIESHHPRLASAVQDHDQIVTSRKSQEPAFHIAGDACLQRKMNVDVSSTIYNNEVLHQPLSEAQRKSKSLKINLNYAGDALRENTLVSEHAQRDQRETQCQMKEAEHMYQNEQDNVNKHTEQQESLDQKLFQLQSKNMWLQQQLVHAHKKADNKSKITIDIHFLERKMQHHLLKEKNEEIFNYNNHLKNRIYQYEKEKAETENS
Sequence of UniProt Q13686 (Q13686 whole entry, looked up): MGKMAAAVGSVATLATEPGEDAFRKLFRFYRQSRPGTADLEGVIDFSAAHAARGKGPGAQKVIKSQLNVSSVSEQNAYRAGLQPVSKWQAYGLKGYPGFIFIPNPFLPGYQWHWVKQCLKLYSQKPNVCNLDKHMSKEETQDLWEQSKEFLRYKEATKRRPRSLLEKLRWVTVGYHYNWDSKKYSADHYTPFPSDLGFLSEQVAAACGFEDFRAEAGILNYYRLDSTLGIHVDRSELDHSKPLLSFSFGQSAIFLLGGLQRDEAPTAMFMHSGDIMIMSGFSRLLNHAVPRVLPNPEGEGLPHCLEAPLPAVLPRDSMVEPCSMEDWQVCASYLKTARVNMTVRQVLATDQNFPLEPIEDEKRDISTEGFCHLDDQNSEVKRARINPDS
Sequence of UniProt Q2VPB7 (Q2VPB7 whole entry, looked up): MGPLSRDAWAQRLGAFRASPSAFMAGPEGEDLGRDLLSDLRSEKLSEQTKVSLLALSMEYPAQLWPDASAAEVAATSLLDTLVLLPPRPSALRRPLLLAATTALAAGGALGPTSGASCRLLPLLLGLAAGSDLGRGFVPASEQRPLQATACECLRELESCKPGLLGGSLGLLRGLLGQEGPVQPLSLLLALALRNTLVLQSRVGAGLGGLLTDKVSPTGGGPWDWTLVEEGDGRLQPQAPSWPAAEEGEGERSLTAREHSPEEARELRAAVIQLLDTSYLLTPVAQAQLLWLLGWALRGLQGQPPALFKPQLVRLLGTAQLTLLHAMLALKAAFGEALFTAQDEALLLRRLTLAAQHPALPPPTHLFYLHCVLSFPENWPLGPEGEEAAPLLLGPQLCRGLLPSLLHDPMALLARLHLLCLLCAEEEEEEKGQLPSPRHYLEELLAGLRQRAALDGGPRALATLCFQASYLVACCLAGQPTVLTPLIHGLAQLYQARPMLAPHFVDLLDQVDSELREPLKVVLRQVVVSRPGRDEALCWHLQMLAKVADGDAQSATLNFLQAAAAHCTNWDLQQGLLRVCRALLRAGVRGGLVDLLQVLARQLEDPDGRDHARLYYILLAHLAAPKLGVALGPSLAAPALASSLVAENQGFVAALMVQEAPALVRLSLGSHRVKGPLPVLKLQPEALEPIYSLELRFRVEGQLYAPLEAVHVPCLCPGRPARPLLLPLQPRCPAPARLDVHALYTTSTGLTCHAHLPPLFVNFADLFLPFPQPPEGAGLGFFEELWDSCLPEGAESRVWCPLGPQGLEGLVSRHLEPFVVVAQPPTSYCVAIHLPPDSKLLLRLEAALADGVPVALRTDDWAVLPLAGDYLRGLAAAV
Sequence of UniProt P54886 (P54886 whole entry, looked up): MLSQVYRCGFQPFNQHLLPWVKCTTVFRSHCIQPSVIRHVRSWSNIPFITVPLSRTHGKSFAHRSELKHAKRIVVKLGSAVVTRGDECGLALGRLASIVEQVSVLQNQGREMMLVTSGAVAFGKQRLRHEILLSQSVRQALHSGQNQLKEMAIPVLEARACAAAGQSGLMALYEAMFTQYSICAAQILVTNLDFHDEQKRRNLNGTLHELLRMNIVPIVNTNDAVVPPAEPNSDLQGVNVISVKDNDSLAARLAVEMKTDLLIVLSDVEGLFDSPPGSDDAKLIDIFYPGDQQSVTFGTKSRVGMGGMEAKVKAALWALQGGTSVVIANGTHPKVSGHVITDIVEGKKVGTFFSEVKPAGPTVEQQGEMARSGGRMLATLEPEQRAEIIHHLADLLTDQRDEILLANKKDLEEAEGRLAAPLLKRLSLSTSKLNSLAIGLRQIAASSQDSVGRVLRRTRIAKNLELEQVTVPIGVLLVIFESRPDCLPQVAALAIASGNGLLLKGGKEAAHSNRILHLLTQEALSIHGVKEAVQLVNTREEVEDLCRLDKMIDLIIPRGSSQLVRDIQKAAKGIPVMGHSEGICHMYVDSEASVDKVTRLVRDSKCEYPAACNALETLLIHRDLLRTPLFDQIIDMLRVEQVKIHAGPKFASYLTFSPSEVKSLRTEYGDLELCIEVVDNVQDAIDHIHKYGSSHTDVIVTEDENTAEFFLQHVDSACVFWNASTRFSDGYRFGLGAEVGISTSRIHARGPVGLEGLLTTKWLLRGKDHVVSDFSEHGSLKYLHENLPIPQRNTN
Sequence of UniProt Q9P1F3 (Q9P1F3 whole entry, looked up): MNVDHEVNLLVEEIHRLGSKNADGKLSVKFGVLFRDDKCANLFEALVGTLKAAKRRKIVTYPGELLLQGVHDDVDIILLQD
Sequence of UniProt Q13155 (Q13155 whole entry, looked up): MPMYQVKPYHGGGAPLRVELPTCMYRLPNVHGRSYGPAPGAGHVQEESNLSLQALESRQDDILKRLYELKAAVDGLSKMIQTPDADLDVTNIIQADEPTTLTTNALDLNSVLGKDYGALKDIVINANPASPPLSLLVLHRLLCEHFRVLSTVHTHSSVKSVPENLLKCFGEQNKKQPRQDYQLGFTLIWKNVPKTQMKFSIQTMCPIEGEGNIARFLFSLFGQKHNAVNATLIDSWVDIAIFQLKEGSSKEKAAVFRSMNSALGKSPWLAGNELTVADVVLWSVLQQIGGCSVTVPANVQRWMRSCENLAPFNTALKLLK
Sequence of UniProt Q9BT30 (Q9BT30 whole entry, looked up): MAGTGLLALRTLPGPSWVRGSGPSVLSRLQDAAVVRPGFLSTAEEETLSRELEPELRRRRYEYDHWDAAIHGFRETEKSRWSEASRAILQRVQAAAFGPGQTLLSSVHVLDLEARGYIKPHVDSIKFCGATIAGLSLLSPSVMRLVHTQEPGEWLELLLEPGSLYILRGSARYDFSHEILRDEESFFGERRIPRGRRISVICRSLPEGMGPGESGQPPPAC
Sequence of UniProt Q3SXY8 (Q3SXY8 whole entry, looked up): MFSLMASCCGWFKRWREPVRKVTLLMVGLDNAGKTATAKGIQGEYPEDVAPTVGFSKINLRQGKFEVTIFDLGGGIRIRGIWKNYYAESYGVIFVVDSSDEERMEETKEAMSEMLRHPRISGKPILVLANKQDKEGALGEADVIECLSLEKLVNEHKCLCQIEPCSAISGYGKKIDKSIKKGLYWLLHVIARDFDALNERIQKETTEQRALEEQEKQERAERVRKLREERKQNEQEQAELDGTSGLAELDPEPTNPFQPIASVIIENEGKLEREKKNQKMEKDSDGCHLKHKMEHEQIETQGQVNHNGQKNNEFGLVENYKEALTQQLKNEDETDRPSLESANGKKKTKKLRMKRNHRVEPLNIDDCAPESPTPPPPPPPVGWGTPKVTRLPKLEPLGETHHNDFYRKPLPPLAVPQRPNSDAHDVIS

| Target | log2 fold change [1] | log2 fold change [2] | log2 fold change [3] | log2 fold change [4] | log2 fold change [5] | log2 fold change [6] | log2 fold change [7] | log2 fold change [8] | log2 fold change [9] | log2 fold change [10] | log2 fold change [11] | log2 fold change [12] | log2 fold change [13] | log2 fold change [14] | log2 fold change [15] | log2 fold change [16] | log2 fold change [17] | log2 fold change [18] | log2 fold change [19] | log2 fold change [20] |
| --- | --- | --- | --- | --- | --- | --- | --- | --- | --- | --- | --- | --- | --- | --- | --- | --- | --- | --- | --- | --- |
| AGPAT2 (UniProt O15120) | 0.1 | -0.071 | 0.046 | 0.03 | -0.064 | 0.013 | 0.33 (active) | 0.108 | 0.002 | -0.034 | 0.023 | 0 |  |  |  |  |  |  |  |  |
| ABRACL (UniProt Q9P1F3) |  |  | 0.001 | -0.112 | 0.051 |  |  |  |  | 0.156 | 0.053 | 0 | 0.109 | -0.179 | 0.142 | 0.015 | -0.074 | 0.06 | -0.001 | 0.134 |
| ACTG1 (UniProt K7EM38) |  |  |  |  |  |  |  | -0.208 |  |  |  |  |  | -0.044 |  | 0.152 | -0.259 |  | -0.124 |  |
| ALKBH1 (UniProt Q13686) | 0.095 | -0.1 | 0.008 | -0.003 |  | 0.093 | 0.069 | -0.05 | -0.043 | 0.015 | -0.072 |  |  |  | -0.102 |  |  |  |  | -0.037 |
| AP5B1 (UniProt Q2VPB7) | -0.04 | -0.072 | 0.011 | 0.021 | -0.08 | 0.036 |  | 0.066 | 0.001 | 0.002 | 0.045 | -0.062 | 0.112 | -0.037 | -0.067 | -0.006 | 0.062 | 0.035 | 0.011 | -0.014 |
| AIMP2 isoform 2 (UniProt Q13155) | 0.061 | -0.036 |  |  | 0.089 | 0.023 |  |  | -0.027 |  |  | 0.014 | -0.28 | 0.064 |  | 0 | -0.134 | 0.038 | 0.047 |  |
| ANP32E isoform 3 (UniProt Q9BTT0) |  |  |  |  |  |  | 0.034 | -0.026 |  | -0.724 (active) | 0.468 |  | -0.065 |  |  |  |  | -0.086 |  |  |
| ALKBH7 (UniProt Q9BT30) | 0.116 | 0.09 | -0.085 | 0.256 | 0.077 | 0.019 |  | -0.031 | 0.072 | 0.233 | -0.2 | -0.016 |  |  | -0.012 |  |  |  |  | -0.012 |
| ARL13B (UniProt Q3SXY8) | 0.058 | -0.032 | 0.081 |  | 0.047 | -0.068 | -0.075 |  | -0.043 | 0.325 | -0.246 | 0.117 | -0.001 | -0.033 | -0.002 | 0.077 | -0.039 | -0.041 | 0.065 | 0.007 |
| ANKRD30A (UniProt Q9BXX3) | 0.014 | 0.088 |  | 0.007 | -0.088 | 0.077 |  | -0.102 | 0.152 | 0.262 | 0.891 | 0.032 | -0.01 | 0.77 | 0.038 | -0.177 | 0.111 | 0.087 | -0.08 | 0.072 |
| ALDH18A1 isoform 2 (UniProt P54886) | -0.308 | -0.245 |  |  | 0.03 | 0.19 | 0.308 |  | 0.043 |  |  | 0.121 |  |  | -0.378 |  |  |  |  | 0.13 |
